# From PMC7862700, “An all-to-all approach to the identification of sequence-specific readers for epigenetic DNA modifications on cytosine”
# What was measured:
# Test in all cases: DAPPL (digital affinity profiling via proximity ligation, sequencing); 10 mM Tris-HCl pH 7.5, 50 mM NaCl, 1 mM DTT, 4% glycerol, room temperature, 30 min; GST-TFs on glutathione beads, 16-mer random dsDNA library, 0.1% formaldehyde crosslink after washing; high values mean tight binding
# FEV = target: T1, FEV (Homo sapiens, UniProt Q99581 1-238); conditions: protein: recombinant; tags: N-terminal GST; dsDNA, one strand shown
# T1 sequence: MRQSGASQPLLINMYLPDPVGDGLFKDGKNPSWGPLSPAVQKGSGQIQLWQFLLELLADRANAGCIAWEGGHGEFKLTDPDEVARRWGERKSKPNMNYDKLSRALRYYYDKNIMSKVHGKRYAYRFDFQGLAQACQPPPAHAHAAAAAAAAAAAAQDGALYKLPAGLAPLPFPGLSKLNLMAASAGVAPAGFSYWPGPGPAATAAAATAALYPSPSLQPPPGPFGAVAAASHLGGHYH
# Method in brief: (§1)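 The binding signal reported is, for every hexamer, its read frequency for a factor over its read frequency for the tag-only sample. Reads came from pools of yeast-expressed, GST-fused human transcription factors on glutathione beads, barcoded with DNA and mixed with that sample, which were incubated with 200 nmole of a random double-stranded 16-mer DNA library in Tris/NaCl/DTT/glycerol buffer at room temperature for 30 min. After washing, the pools were crosslinked with 0.1% formaldehyde, proximity-ligated with BsaI/T4 ligase for 1 h at 37 °C, PCR-amplified and sequenced on an Illumina NextSeq500.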
# ETV5 = ETV5 (Homo sapiens, UniProt P41161 1-510); conditions: protein: recombinant; tags: N-terminal GST; dsDNA, one strand shown
# Method in brief: as §1
# HSF1 = HSF1 (Homo sapiens, UniProt Q00613 1-529); conditions: protein: recombinant; tags: N-terminal GST; chain copies: 3; dsDNA, one strand shown
# Method in brief: as §1
# SPIC = target: T2, SPIC (Homo sapiens, UniProt Q8N5J4 1-248); conditions: protein: recombinant; tags: N-terminal GST; dsDNA, one strand shown
# T2 sequence: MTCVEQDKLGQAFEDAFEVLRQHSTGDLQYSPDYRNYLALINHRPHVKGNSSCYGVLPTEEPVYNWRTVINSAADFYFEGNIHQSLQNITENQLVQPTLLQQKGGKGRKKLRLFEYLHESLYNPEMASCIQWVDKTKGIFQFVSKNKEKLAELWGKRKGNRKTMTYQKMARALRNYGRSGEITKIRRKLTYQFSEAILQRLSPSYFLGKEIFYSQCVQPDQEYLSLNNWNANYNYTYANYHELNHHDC
# Method in brief: as §1
# ELF4 = ELF4 (Homo sapiens, UniProt Q99607 1-663); conditions: protein: recombinant; tags: N-terminal GST; dsDNA, one strand shown
# Method in brief: as §1
# ELK4 = target: T3, ELK4 (Homo sapiens, UniProt P28324-2 1-405); conditions: protein: recombinant; tags: N-terminal GST; dsDNA, one strand shown
# T3 sequence: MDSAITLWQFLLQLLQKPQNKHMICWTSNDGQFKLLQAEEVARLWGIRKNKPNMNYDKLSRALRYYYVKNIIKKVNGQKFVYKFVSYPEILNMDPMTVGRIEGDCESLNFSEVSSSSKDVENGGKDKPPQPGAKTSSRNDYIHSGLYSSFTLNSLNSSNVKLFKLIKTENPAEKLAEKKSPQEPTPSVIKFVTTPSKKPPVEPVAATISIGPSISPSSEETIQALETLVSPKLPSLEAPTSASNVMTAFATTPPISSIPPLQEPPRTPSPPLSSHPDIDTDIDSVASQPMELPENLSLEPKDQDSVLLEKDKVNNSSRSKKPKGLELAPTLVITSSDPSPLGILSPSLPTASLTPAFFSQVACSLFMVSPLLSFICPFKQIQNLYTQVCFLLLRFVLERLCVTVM
# Method in brief: as §1
# ETV2 = target: T4, ETV2 (Homo sapiens, UniProt O00321 1-342); conditions: protein: recombinant; tags: N-terminal GST; dsDNA, one strand shown
# T4 sequence: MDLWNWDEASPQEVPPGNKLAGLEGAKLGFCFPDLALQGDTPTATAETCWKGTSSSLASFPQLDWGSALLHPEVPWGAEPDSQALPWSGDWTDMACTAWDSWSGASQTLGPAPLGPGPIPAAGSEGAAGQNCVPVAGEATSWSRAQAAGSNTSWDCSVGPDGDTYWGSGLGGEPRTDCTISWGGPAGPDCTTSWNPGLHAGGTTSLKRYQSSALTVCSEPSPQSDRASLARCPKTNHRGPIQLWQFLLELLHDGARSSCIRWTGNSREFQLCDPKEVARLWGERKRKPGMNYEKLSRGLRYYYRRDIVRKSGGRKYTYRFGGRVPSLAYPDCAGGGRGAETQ
# Method in brief: as §1
# ELF3 = target: T5, ELF3 (Homo sapiens, UniProt P78545 1-371); conditions: protein: recombinant; tags: N-terminal GST; dsDNA, one strand shown
# T5 sequence: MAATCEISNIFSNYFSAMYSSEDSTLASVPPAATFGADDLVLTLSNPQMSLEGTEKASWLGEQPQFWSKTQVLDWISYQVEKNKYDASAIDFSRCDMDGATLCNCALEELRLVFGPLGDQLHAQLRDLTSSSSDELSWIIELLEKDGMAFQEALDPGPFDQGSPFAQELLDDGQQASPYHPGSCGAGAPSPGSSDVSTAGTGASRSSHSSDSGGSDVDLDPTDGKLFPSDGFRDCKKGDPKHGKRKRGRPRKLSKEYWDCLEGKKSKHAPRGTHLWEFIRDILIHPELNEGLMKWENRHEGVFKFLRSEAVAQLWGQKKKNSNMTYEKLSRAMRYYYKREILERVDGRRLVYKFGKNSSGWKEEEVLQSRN
# Method in brief: as §1
# CRX = CRX (Homo sapiens, UniProt O43186 1-299); conditions: protein: recombinant; tags: N-terminal GST; dsDNA, one strand shown
# Method in brief: as §1
# ETV1 = ETV1 (Homo sapiens, UniProt P50549 1-477); conditions: protein: recombinant; tags: N-terminal GST; dsDNA, one strand shown
# Method in brief: as §1
# ERF = target: T6, ERF (Homo sapiens, UniProt P50548 1-548); conditions: protein: recombinant; tags: N-terminal GST; dsDNA, one strand shown
# T6 sequence: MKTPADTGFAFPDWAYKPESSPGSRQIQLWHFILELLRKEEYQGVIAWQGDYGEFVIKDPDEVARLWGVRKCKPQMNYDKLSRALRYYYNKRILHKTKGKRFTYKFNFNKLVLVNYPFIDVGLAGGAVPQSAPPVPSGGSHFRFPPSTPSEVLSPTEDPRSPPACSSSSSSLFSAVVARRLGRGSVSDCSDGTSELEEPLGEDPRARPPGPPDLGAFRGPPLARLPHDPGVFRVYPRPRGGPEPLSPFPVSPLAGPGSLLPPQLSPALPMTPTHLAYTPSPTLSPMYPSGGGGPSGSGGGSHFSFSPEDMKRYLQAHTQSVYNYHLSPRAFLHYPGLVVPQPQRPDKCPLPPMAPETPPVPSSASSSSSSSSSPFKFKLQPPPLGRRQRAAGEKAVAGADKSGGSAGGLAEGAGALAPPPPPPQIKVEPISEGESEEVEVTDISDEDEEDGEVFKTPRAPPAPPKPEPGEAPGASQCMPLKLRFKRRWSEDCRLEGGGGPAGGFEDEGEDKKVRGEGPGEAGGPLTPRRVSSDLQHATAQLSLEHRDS
# Method in brief: as §1
# ETV3L = target: T7, ETV3L (Homo sapiens, UniProt Q6ZN32 1-361); conditions: protein: recombinant; tags: N-terminal GST; dsDNA, one strand shown
# T7 sequence: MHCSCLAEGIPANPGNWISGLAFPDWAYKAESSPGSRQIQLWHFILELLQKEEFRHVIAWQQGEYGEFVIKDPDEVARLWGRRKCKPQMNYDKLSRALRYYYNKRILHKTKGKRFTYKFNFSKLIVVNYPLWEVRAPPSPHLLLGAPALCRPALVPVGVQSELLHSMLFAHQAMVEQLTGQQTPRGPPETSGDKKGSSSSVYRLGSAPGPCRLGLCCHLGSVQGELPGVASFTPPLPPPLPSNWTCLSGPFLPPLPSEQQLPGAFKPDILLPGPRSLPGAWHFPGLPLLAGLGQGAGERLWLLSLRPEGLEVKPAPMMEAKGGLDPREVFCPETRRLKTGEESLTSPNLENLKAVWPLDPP
# Method in brief: as §1
# ETS2 = target: T8, ETS2 (Homo sapiens, UniProt P15036 1-469); conditions: protein: recombinant; tags: N-terminal GST; dsDNA, one strand shown
# T8 sequence: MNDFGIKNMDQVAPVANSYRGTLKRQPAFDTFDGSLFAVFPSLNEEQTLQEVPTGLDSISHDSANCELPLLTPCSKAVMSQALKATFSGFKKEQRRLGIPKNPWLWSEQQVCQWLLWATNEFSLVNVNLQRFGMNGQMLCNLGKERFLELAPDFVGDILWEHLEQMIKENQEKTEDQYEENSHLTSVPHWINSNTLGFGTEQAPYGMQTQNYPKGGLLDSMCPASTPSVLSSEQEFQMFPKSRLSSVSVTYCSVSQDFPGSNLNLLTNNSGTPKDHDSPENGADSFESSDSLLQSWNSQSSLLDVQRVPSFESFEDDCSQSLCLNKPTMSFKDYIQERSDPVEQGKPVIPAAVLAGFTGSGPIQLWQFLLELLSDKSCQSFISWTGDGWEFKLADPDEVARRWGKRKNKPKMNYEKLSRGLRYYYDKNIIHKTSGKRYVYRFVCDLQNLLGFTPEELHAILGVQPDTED
# Method in brief: as §1
# SPDEF = target: T9, SPDEF (Homo sapiens, UniProt O95238 1-335); conditions: protein: recombinant; tags: N-terminal GST; dsDNA, one strand shown
# T9 sequence: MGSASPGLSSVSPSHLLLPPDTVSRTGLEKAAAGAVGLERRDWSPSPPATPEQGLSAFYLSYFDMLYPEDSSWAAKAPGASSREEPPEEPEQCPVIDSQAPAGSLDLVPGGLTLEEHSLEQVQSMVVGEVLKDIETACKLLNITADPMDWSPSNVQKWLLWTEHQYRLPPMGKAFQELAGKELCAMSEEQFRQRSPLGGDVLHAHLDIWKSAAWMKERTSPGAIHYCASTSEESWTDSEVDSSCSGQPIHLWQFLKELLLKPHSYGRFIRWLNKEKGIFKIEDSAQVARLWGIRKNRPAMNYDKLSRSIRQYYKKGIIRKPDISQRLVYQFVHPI
# Method in brief: as §1
# ETV7 = target: T10, ETV7 (Homo sapiens, UniProt Q9Y603 1-341); conditions: protein: recombinant; tags: N-terminal GST; dsDNA, one strand shown
# T10 sequence: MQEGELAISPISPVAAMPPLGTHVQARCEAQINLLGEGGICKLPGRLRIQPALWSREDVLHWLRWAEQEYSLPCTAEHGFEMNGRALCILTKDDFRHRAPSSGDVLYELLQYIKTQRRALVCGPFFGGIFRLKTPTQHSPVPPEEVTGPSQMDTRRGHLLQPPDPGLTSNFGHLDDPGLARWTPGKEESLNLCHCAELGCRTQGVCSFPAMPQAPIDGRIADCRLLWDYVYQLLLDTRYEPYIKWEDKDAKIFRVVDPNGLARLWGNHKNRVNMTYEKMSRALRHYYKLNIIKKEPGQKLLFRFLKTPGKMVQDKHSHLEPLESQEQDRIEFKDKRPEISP
# Method in brief: as §1
# ELF5 = target: T11, ELF5 (Homo sapiens, UniProt Q9UKW6-2 1-255); conditions: protein: recombinant; tags: N-terminal GST; dsDNA, one strand shown
# T11 sequence: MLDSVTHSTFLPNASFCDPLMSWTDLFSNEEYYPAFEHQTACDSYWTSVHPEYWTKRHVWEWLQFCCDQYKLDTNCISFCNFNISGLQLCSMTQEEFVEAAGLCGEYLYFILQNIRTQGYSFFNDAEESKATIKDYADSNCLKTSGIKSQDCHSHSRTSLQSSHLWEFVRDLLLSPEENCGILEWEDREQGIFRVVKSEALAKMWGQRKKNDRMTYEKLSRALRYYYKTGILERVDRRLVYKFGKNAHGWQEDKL
# Method in brief: as §1
# ETV3 = target: T12, ETV3 (Homo sapiens, UniProt P41162-2 1-143); conditions: protein: recombinant; tags: N-terminal GST; dsDNA, one strand shown
# T12 sequence: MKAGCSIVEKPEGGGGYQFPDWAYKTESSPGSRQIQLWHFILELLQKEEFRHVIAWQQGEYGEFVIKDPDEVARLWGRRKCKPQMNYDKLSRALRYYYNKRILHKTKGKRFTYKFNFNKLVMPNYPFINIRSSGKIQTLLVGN
# Method in brief: as §1
# ETV6 = ETV6 (Homo sapiens, UniProt P41212 1-452); conditions: protein: recombinant; tags: N-terminal GST; dsDNA, one strand shown
# Method in brief: as §1
# Chain of CRX (O43186 whole entry): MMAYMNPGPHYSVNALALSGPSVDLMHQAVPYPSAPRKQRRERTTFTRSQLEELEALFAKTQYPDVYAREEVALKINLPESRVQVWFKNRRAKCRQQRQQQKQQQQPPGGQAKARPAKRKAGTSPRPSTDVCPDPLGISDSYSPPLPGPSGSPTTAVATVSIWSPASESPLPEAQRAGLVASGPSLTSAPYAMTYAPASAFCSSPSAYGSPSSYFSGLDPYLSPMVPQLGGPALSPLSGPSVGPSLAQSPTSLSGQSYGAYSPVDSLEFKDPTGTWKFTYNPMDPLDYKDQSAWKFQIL
# Chain of ELF4 (Q99607 whole entry): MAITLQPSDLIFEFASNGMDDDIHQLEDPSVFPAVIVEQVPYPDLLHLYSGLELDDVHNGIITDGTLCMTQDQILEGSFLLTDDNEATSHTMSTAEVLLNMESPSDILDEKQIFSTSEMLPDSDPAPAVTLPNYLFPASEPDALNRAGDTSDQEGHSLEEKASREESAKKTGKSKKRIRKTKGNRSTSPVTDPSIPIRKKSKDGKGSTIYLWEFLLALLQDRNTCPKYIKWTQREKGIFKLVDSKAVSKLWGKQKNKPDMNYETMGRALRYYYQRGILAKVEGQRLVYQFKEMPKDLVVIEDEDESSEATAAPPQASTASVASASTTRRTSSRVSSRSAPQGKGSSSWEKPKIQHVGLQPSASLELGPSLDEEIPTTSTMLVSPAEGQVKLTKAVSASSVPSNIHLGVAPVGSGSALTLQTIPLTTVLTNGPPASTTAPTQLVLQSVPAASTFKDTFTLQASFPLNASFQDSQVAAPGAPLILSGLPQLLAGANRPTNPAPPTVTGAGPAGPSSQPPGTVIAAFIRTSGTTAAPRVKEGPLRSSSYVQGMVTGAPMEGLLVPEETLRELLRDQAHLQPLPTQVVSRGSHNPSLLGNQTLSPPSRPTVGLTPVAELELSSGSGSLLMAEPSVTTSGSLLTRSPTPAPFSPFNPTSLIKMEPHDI
# Chain of ETV5 (P41161 whole entry): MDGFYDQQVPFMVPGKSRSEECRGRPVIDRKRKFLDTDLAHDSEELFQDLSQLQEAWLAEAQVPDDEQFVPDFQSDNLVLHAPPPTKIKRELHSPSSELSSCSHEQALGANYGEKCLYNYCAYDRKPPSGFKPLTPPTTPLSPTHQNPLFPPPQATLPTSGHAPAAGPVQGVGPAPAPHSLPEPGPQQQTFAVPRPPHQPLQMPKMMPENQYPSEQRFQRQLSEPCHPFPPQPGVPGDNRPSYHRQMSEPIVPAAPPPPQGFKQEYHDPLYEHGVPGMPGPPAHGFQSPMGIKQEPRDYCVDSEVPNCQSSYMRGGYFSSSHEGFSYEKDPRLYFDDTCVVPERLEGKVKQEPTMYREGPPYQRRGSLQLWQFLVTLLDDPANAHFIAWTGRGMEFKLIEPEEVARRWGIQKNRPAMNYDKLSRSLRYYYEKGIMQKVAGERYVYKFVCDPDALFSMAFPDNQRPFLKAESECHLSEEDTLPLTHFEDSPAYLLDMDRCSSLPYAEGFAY
# Chain of HSF1 (Q00613 whole entry): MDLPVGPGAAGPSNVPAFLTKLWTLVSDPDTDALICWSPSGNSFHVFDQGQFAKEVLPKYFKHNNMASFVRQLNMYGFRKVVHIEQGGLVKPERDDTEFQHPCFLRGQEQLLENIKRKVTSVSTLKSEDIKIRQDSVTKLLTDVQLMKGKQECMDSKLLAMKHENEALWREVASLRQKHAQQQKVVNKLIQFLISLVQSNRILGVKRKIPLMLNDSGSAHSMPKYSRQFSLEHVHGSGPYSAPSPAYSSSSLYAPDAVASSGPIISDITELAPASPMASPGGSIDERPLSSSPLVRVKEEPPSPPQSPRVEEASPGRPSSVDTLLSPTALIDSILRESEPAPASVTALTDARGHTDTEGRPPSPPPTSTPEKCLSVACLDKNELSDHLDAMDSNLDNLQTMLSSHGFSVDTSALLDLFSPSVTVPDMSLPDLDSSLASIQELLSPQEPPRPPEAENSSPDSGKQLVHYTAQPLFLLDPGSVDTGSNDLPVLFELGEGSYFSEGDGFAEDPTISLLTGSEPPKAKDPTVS
# Chain of ETV1 (P50549 whole entry): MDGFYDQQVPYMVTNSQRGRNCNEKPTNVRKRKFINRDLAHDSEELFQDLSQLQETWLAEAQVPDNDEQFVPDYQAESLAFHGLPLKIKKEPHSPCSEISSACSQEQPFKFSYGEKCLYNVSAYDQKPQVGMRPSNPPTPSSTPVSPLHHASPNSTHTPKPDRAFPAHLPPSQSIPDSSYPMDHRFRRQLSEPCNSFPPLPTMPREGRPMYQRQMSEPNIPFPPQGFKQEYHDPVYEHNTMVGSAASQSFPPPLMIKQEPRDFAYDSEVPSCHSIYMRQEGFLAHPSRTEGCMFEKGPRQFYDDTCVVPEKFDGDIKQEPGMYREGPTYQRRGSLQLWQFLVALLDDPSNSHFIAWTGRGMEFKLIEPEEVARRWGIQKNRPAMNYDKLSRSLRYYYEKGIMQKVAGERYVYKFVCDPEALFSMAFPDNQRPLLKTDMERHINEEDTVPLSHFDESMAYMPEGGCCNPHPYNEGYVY
# Chain of ETV6 (P41212 whole entry): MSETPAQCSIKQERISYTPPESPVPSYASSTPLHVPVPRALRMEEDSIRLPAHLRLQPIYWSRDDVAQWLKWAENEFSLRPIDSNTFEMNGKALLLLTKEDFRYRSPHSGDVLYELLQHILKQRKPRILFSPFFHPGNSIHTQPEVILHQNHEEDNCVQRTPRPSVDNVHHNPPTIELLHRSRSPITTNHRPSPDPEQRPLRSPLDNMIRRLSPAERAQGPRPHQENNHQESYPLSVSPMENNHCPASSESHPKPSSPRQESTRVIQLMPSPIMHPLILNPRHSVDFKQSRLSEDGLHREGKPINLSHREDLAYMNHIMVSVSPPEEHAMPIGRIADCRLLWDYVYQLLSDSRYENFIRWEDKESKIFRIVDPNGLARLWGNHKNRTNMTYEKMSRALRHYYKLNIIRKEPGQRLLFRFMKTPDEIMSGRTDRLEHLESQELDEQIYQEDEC
sequence,measurement,setting,value
CTGCAA,binding signal,FEV,"1.29 fold enrichment (6-mer frequency, TF over GST control)"
same,binding signal,ETV5,"1.3 fold enrichment (6-mer frequency, TF over GST control)"
same,binding signal,HSF1,"1.14 fold enrichment (6-mer frequency, TF over GST control)"
same,binding signal,SPIC,"1.2 fold enrichment (6-mer frequency, TF over GST control)"
same,binding signal,ELF4,"1.23 fold enrichment (6-mer frequency, TF over GST control)"
same,binding signal,ELK4,"1.32 fold enrichment (6-mer frequency, TF over GST control)"
same,binding signal,ETV2,"1.07 fold enrichment (6-mer frequency, TF over GST control)"
same,binding signal,ELF3,"1.4 fold enrichment (6-mer frequency, TF over GST control)"
same,binding signal,CRX,"1.05 fold enrichment (6-mer frequency, TF over GST control)"
same,binding signal,ETV1,"1.24 fold enrichment (6-mer frequency, TF over GST control)"
same,binding signal,ERF,"1.28 fold enrichment (6-mer frequency, TF over GST control)"
same,binding signal,ETV3L,"1.35 fold enrichment (6-mer frequency, TF over GST control)"
same,binding signal,ETS2,"1.31 fold enrichment (6-mer frequency, TF over GST control)"
same,binding signal,SPDEF,"1.11 fold enrichment (6-mer frequency, TF over GST control)"
same,binding signal,ETV7,"1.16 fold enrichment (6-mer frequency, TF over GST control)"
same,binding signal,ELF5,"1.17 fold enrichment (6-mer frequency, TF over GST control)"
same,binding signal,ETV3,"1.26 fold enrichment (6-mer frequency, TF over GST control)"
same,binding signal,ETV6,"1.33 fold enrichment (6-mer frequency, TF over GST control)"
